Cycloheximide cs: counter-screen hit for Shiga toxin inhibitors, cycloheximide; max response, %; AID 2314; cell reporter, cycloheximide protein synthesis inhibition counterscreen; 300,000 tested, 12% active; in the data active = max response mostly above about 13%, no sharp cut-off; inactive = mostly below about 14%; note: read at 38.3 µM for the half of the compounds with a filed dose; 0% is about no effect
TbPYK inhibitor: blocks Trypanosoma brucei pyruvate kinase; Q57TT1; TbPYK enzyme, Kinase-Glo Plus ATP luminescence, 45 min; Potency, µM (titrated, usually from 76.8 µM), inactives show at the highest dose activity, negative = inhibition, usual class: inhibitors; 410,000 tested, 0.12% active; note: potency is the fitted concentration of half-maximal effect; % is set by controls: 0 for no effect and ±100 for the full control effect; nearly all actives have a fitted effect of over 50% in size
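Quantitative HTS: titrated library compounds versus trypanosomal pyruvate kinase in TEA buffer (pH 7.2) containing KCl, MgCl2, BSA and Tween-20. Reactions were initiated with ADP, 130 uM final. Kinase-Glo Plus luminescence was read after 45 min at RT.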
Giardia FBPA inh: blocks Giardia fructose-bisphosphate aldolase activity | A8B2U2 | 290,000 tested, 0.71% active | Potency, µM (doses to about 59.6 µM), without a hit: at the top dose activity, negative = inhibition, usual class: inhibitors | AID 2451 | purified Giardia FBPA; note: potency is the fitted concentration of half-maximal effect; % is set by controls: 0 for no effect and ±100 for the full control effect; nearly all actives have a fitted effect of over 55% in size
Target sequence (A8B2U2 whole entry, looked up): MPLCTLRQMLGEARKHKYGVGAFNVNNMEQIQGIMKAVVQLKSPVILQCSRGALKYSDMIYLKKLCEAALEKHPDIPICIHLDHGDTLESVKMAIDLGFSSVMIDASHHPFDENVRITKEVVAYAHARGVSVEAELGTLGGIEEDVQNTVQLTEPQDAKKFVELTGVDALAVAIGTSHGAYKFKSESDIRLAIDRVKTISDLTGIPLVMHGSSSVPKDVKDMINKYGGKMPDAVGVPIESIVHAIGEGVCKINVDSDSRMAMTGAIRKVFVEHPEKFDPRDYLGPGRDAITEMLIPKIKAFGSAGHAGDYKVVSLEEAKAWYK
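Giardia FBPA (40 nM reagent) was preincubated 10 min at RT with compound (up to 57.5 uM final), then substrate plus GAPDH/TPI/NAD/arsenate coupling system with diaphorase/resazurin was added; resorufin fluorescence (525/598 nm) was read after 20 min.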
LmPK inh: blocks Leishmania mexicana pyruvate kinase activity; purified LmPK, Kinase-Glo ATP luminescence, 1 h; Potency, µM (series often up to 57.5 µM), without a hit: top-dose activity change, negative = inhibition, usual class: inhibitors; AID 1721; 290,000 tested, 0.37% active; Q27686; note: potency is the fitted concentration of half-maximal effect; % is set by controls: 0 for no effect and ±100 for the full control effect
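Kinase-Glo luminescence read after 1 h RT reaction of 0.1 nM LmPK with 0.5 mM PEP and 0.1 mM ADP. Activity scaled between uninhibited and enzyme-free controls.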
Sm TGR inh: S. mansoni TGR enzyme inhibition; Potency, µM (doses to about 114 µM), inactives show at the top dose activity change, negative = inhibition, hits mostly inhibitors; purified TGR, DTNB reduction, TNB absorbance 405 nm; 360,000 tested, 3% active; Q962Y6; note: potency is the fitted concentration of half-maximal effect; % is set by controls: 0 for no effect and ±100 for the full control effect; nearly all actives have a fitted effect of over 60% in size
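First, TGR (20 nM dispensed) and NADPH were mixed with compound. Second, a 15 min room-temperature incubation followed. Third, further NADPH and then DTNB were added to start the reaction. Finally, TNB absorbance was monitored kinetically.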
Shiga toxin inh: inhibitors of Shiga toxin in Vero cells; inhibition, % at 38.7 µM; 290,000 tested, 9.2% active; Vero cells, Shiga toxin protein synthesis inhibition reporter; in the data active = inhibition mostly above about 28%, no sharp cut-off; inactive = mostly below about 43%; note: 0% is about no effect
* hit, by the source's call; [ ] = another dose, or the depositor's remark. The entries come from a sample that favours hits as a whole. Unless noted, calls come from the whole dose curve; as a rule, active = well fitted curve in the direction sought with a large enough effect; inconclusive = small, poorly fitted or top-dose-only effect, or another doubt; inactive = no such curve, though single readings can be large; an effect the other way counts as inactive or inconclusive.

What do the screens show for `CCc1c(C)nc2ccc(Br)cc2c1Cl`?
Cycloheximide cs: 13.2; TbPYK inhibitor: -1.1%; Giardia FBPA inh: 3.6%; LmPK inh: -10.3%; Sm TGR inh: 12.3%; Shiga toxin inh: 23.0

Results for O=C1OC(Nc2nc3ccccc3s2)c2ccccc21 (configuration not stated) ?
Cycloheximide cs: 10.3; TbPYK inhibitor: 1.1%; Giardia FBPA inh: 11.0%; LmPK inh: 5.1%; Sm TGR inh: -10.9%; Shiga toxin inh: 21.6

Results for Cc1cc(C)n2nc(C(=O)Nc3nnc(C4CC4)s3)nc2n1 ?
Cycloheximide cs: -1.5; TbPYK inhibitor: -7.3%; Giardia FBPA inh: inconclusive; LmPK inh: -0.2%; Sm TGR inh: -22.7%; Shiga toxin inh: -17.8

What do the screens show for `CCn1ncc(Cl)c1C(=O)Nc1ccncc1`?
Cycloheximide cs: 7.9; TbPYK inhibitor: -1.9%; Giardia FBPA inh: -0.5%; LmPK inh: -2.3%; Sm TGR inh: 0.9%; Shiga toxin inh: 22.8

Results for CCOc1ccc(CC(=O)Nc2c(C(=O)c3ccc(Cl)cc3)oc3ccccc23)cc1OCC ?
TbPYK inhibitor: 4.0%; Sm TGR inh: 8.2%

Results for O=C(COc1ccccc1)NNC(=O)c1cc2ccccc2oc1=O ?
Cycloheximide cs: 12.0; TbPYK inhibitor: -7.2%; Giardia FBPA inh: -4.1%; LmPK inh: -8.0%; Sm TGR inh: -1.9%; Shiga toxin inh: 17.6

How did O=C(Cn1cc(S(=O)(=O)N2CCCC2)c(S(=O)(=O)N2CCCC2)c1)Nc1ccccc1 do in these assays?
TbPYK inhibitor: -3.4%; Sm TGR inh: 3.4%

Results for COc1cccc(NC(=O)CSc2nnc(Cc3cccn3C)n2-c2ccc(F)cc2)c1 ?
Cycloheximide cs: 19.3*; TbPYK inhibitor: -1.5%; Giardia FBPA inh: 3.5%; LmPK inh: 0.3%; Sm TGR inh: inconclusive; Shiga toxin inh: 28.8*

How did S=C(NCc1ccncc1)Nc1ccc(Br)cc1 do in these assays?
Cycloheximide cs: 6.3; TbPYK inhibitor: -1.7%; Giardia FBPA inh: 6.5%; LmPK inh: -3.5%; Sm TGR inh: 28.2µM*; Shiga toxin inh: 4.4

What do the screens show for `COc1ccccc1Nc1nc(-c2c(C)nc3ncccn23)cs1`?
Cycloheximide cs: -1.2; TbPYK inhibitor: -2.7%; Giardia FBPA inh: -3.4%; LmPK inh: 0.1%; Sm TGR inh: -10.0%[57.1 µM]; Shiga toxin inh: -6.2

What do the screens show for `COc1ccc(OCC(=O)NCc2ccc(Cl)cc2)cc1`?
Cycloheximide cs: 1.3; TbPYK inhibitor: 0.3%; Giardia FBPA inh: 14.6%; LmPK inh: 1.7%; Sm TGR inh: -20.6%

How did Cc1ccc(C)c(NC(=O)CSc2nccn2Cc2ccco2)c1 do in these assays?
Cycloheximide cs: 23.9*; TbPYK inhibitor: 0.7%; Giardia FBPA inh: 5.8%; LmPK inh: -0.1%; Sm TGR inh: 4.4%; Shiga toxin inh: 53.8*

What do the screens show for `COc1ccc(-c2cc(C(F)(F)F)nc(NCCc3ccccc3)n2)cc1`?
TbPYK inhibitor: -1.4%; Sm TGR inh: 27.0%

Results for COc1ccc(OCC(=O)N/N=C/C(C)=C/c2ccco2)c(Br)c1 ?
Cycloheximide cs: 8.3; TbPYK inhibitor: 2.5%; LmPK inh: -1.4%; Sm TGR inh: 39.8µM*; Shiga toxin inh: 1.0

What do the screens show for `CCn1c(O)c(N=NC(=O)CNC(=O)/C=C/c2ccco2)c2ccccc21`?
Cycloheximide cs: 9.8; TbPYK inhibitor: -19.2%; Giardia FBPA inh: 4.1%; LmPK inh: -1.8%; Sm TGR inh: 35.5µM*; Shiga toxin inh: -5.9

How did Nc1ccc(N2CCN(c3ccccc3)CC2)c(F)c1 do in these assays?
Cycloheximide cs: 14.4*; TbPYK inhibitor: 0.2%; Giardia FBPA inh: -2.4%; LmPK inh: -1.1%; Shiga toxin inh: 57.4*

What do the screens show for `Cc1cc(/C=C\c2ccccc2)nc2ccccc12`?
Cycloheximide cs: 30.3*; TbPYK inhibitor: 1.7%; Giardia FBPA inh: -15.2%; LmPK inh: 0.1%; Sm TGR inh: 0.0%; Shiga toxin inh: 119.5*

Results for Cn1cnc([N+](=O)[O-])c1Oc1ccccc1 ?
Cycloheximide cs: -3.4; TbPYK inhibitor: 12.8%; Giardia FBPA inh: 3.6%; LmPK inh: -3.0%; Sm TGR inh: 35.5µM*; Shiga toxin inh: 7.6

How did O=C(NCC(=O)N1CCN(c2ccccc2)CC1)c1cccs1 do in these assays?
Cycloheximide cs: 22.1*; TbPYK inhibitor: 32.8%; Giardia FBPA inh: 5.4%; LmPK inh: -1.8%; Sm TGR inh: 0.0%; Shiga toxin inh: 20.6

Results for CCOC(=O)c1ccc(Nc2c(-c3ccc(O)cc3)nc3nc[nH]n23)cc1 ?
TbPYK inhibitor: -6.2%; Sm TGR inh: -14.7%

What do the screens show for `CC(C)Nc1ccc(-c2nc(-c3ccco3)no2)cc1[N+](=O)[O-]`?
TbPYK inhibitor: -1.0%; Sm TGR inh: 2.4%

Results for CCN(CC)S(=O)(=O)c1ccc(N2CCCC2)c(NC(=O)C2=NN(c3ccccc3)C(=O)CC2)c1 ?
TbPYK inhibitor: -1.9%; Sm TGR inh: -21.3%

Results for COc1ccc(C(=O)Oc2ccc3c(c2)OCO3)cc1OC ?
Cycloheximide cs: 30.5*; TbPYK inhibitor: -9.0%; Giardia FBPA inh: 5.9%; LmPK inh: -16.4%; Sm TGR inh: 4.3%; Shiga toxin inh: 74.6*

Results for O=C(CSCc1c(Cl)cccc1Cl)Nc1nccs1 ?
Cycloheximide cs: 42.0; Giardia FBPA inh: 5.6%; LmPK inh: 3.2%; Sm TGR inh: 7.7%; Shiga toxin inh: 109.1*

How did Cc1ccccc1CS(=O)(=O)c1nnc([C@H](Cc2ccccc2)NC(=O)OC(C)(C)C)o1 do in these assays?
Cycloheximide cs: 39.8*; TbPYK inhibitor: -4.8%; Giardia FBPA inh: -9.9%; LmPK inh: -1.4%; Sm TGR inh: 1.12µM*; Shiga toxin inh: 19.8

How did N#Cc1c(Cl)nsc1NC(=O)c1ccccc1 do in these assays?
Cycloheximide cs: 31.4*; TbPYK inhibitor: 3.3%; Giardia FBPA inh: 12.9%; LmPK inh: 4.5%; Sm TGR inh: 0.5%; Shiga toxin inh: 132.0*

What do the screens show for `O=C(CN(C(=O)c1nsc(Cl)c1Cl)c1ccc(F)cc1)NC1CCCC1`?
Cycloheximide cs: 3.3; TbPYK inhibitor: -1.5%; Giardia FBPA inh: 3.8%; LmPK inh: 0.2%; Sm TGR inh: -8.3%; Shiga toxin inh: -4.5

Results for Cc1ccc(OCC(=O)Nc2cccc3ccc(C)nc23)c(C)c1 ?
TbPYK inhibitor: -14.6%; Sm TGR inh: -12.2%

Results for CCOC(=O)c1ccc(NC(=O)N2CCc3ccccc32)cc1 ?
Cycloheximide cs: 28.6*; TbPYK inhibitor: -11.6%; Giardia FBPA inh: -8.0%; LmPK inh: inconclusive; Sm TGR inh: -1.7%; Shiga toxin inh: 58.4*

How did O=C(NC1CCOCC1)C1CCC(=O)N(Cc2ccc(Cl)cc2)C1 (configuration not stated) do in these assays?
Cycloheximide cs: -1.0; TbPYK inhibitor: -1.9%; LmPK inh: -9.6%; Sm TGR inh: 0.0%; Shiga toxin inh: -26.5

How did O=C(CC(=O)Nc1ccccn1)Nc1ccccn1 do in these assays?
Cycloheximide cs: 18.0*; TbPYK inhibitor: 5.9%; Giardia FBPA inh: 1.4%; LmPK inh: 0.3%; Sm TGR inh: -1.0%; Shiga toxin inh: 14.7

High-throughput results as filed in PubChem.
